According to PubChem BioAssay AID1159580 (chemical genetic matrix, 2015):
Values joined by “and” are separate entries in the source; they are usually repeats but may differ in a detail not shown here. Equal entries are not always repeated. The whole screen tested about 5,500 compounds, of which about 2,000 (36%) were called active. Roughly 18% stayed inconclusive and do not appear here. No stated cut-off is given here; in the data, active means normalized growth mostly below about 0.91 (no sharp cut-off); inconclusive means no clear call, values can overlap the other calls; inactive means mostly above about 0.92. The list shows a part of the results.

Experiment: chemical genetic growth profiling, strain panel (AID 1159580);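 further: tested at 20 µM; growth read once vehicle control cultures reached saturation at 30 °C; 1 = growth at the plate median or of vehicle wells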
Conditions: S. cerevisiae deletion strains, growth OD

Measured: normalized growth

NCCC(=O)N[C@@H](Cc1cnc[nH]1)C(=O)O
inactive: locus YAL021C, strain ccr4, stronger effect = lower value 0.997 | locus YAL026C, strain drs2, stronger effect = lower value 1.01 | locus YAL030W, strain snc1, stronger effect = lower value 1.01 | locus YBL061C, strain skt5, stronger effect = lower value 1.01 | locus YBR009C, strain hhf1, stronger effect = lower value 1.01 | locus YBR021W, strain FUR4, stronger effect = lower value 1.06 | locus YBR023C, strain chs3, stronger effect = lower value 1 | locus YBR171W, strain sec66, stronger effect = lower value 1.02 | locus YBR229C, strain ROT2, stronger effect = lower value 0.993 | locus YBR231C, strain swc5, stronger effect = lower value 1.01 | locus YBR279W, strain paf1, stronger effect = lower value 1.01 | locus YCL011C, strain gbp2, stronger effect = lower value 1.01 | locus YCL016C, strain dcc1, stronger effect = lower value 1.01 | locus YCL029C, strain bik1, stronger effect = lower value 0.967 | locus YCL061C, strain MRC1, stronger effect = lower value 1.01 | locus YCL069W, strain vba3, stronger effect = lower value 1.01 | locus YCR088W, strain abp1, stronger effect = lower value 1.01 | locus YDL005C, strain med2, stronger effect = lower value 1.01 | locus YDL035C, strain GPR1, stronger effect = lower value 0.997 | locus YDL040C, strain nat1, stronger effect = lower value 0.998 | locus YDL074C, strain BRE1, stronger effect = lower value 1.01 | locus YDL101C, strain DUN1, stronger effect = lower value 0.994 | locus YDL134C, strain PPH21, stronger effect = lower value 1.04 | locus YDL185W, strain tfp1, stronger effect = lower value 0.957 | locus YDL192W, strain arf1, stronger effect = lower value 0.98 | locus YDR001C, strain nth1, stronger effect = lower value 1.01 | locus YDR069C, strain doa4, stronger effect = lower value 1.01 | locus YDR101C, strain arx1, stronger effect = lower value 0.99 | locus YDR137W, strain rgp1, stronger effect = lower value 1.01 | locus YDR159W, strain sac3, stronger effect = lower value 1.02 | locus YDR162C, strain NBP2, stronger effect = lower value 1.03 | locus YDR195W, strain ref2 0.978 | locus YDR297W, strain sur2, stronger effect = lower value 1.01 | locus YDR318W, strain mcm21, stronger effect = lower value 0.986 | locus YDR334W, strain swr1, stronger effect = lower value 1.01 | locus YDR335W, strain msn5, stronger effect = lower value 1.01 | locus YDR388W, stronger effect = lower value 0.979 | locus YDR392W, strain spt3, stronger effect = lower value 1.03 | locus YDR502C, strain sam2, stronger effect = lower value 0.997 | locus YEL003W, strain gim4, stronger effect = lower value 1.02 | locus YEL037C, strain rad23, stronger effect = lower value 1.01 | locus YEL061C, strain CIN8 (second series), stronger effect = lower value 1.01 | locus YEL061C, strain CIN8, stronger effect = lower value 0.997 | locus YER015W, strain faa2, stronger effect = lower value 1.01 | locus YER016W, strain bim1, stronger effect = lower value 1 | locus YER110C, stronger effect = lower value 0.972 | locus YER111C, strain swi4, stronger effect = lower value 0.992 | locus YER155C, strain BEM2 (second series), stronger effect = lower value 1.03 | locus YER155C, strain BEM2, stronger effect = lower value 0.999 | locus YER167W, strain BCK2, stronger effect = lower value 0.99 | locus YFR010W, strain ubp6, stronger effect = lower value 1.02 | locus YGL078C, strain dbp3, stronger effect = lower value 0.999 | locus YGL086W, strain mad1, stronger effect = lower value 1 | locus YGL167C, strain pmr1, stronger effect = lower value 1.01 | locus YGL173C, strain kem1, stronger effect = lower value 1.01 | locus YGL227W, strain vid30, stronger effect = lower value 1.01 | locus YGL240W, strain doc1, stronger effect = lower value 1.01 | locus YGL248W, strain PDE1, stronger effect = lower value 1 | locus YGL253W, strain hxk2, stronger effect = lower value 1.02 | locus YGR135W, strain pre9, stronger effect = lower value 0.977 | locus YGR229C, strain SMI1, stronger effect = lower value 1.02 | locus YGR252W, strain gcn5, stronger effect = lower value 1.05 | locus YHR013C, strain ard1, stronger effect = lower value 1.04 | locus YHR027C, strain rpn1, stronger effect = lower value 1.02 | locus YHR030C, strain SLT2, stronger effect = lower value 0.983 and 1.01 | locus YHR079C, strain IRE1 (second series), stronger effect = lower value 0.979 | locus YHR079C, strain IRE1, stronger effect = lower value 1.02 | locus YHR094C, strain hxt1, stronger effect = lower value 0.987 | locus YHR129C, strain ARP1, stronger effect = lower value 0.994 | locus YHR142W, strain chs7, stronger effect = lower value 1.03 | locus YHR200W, strain rpn10, stronger effect = lower value 0.986 | locus YIL066C, strain RNR3, stronger effect = lower value 1.01 | locus YIL073C, strain SPO22, stronger effect = lower value 0.942 | locus YIL125W, strain kgd1, stronger effect = lower value 0.975 | locus YIR030C, strain dcg1, stronger effect = lower value 0.983 | locus YJL092W, strain hpr5, stronger effect = lower value 1.01 | locus YJL095W, strain BCK1 (second series), stronger effect = lower value 1.02 | locus YJL095W, strain BCK1, stronger effect = lower value 1.02 and 1.01 | locus YJL115W, strain asf1, stronger effect = lower value 1.02 | locus YJL129C, strain trk1, stronger effect = lower value 1.02 | locus YJL134W, strain LCB3, stronger effect = lower value 0.988 | locus YJL154C, strain vps35, stronger effect = lower value 1.01 | locus YJL164C, strain tpk1, stronger effect = lower value 1.01 | locus YJL166W, strain qcr8, stronger effect = lower value 1.01 | locus YJL168C, strain set2, stronger effect = lower value 0.985 | locus YJL187C, strain SWE1 (second series), stronger effect = lower value 0.999 | locus YJL187C, strain SWE1, stronger effect = lower value 1 | locus YJR043C, strain POL32, stronger effect = lower value 1.02 | locus YJR066W, strain TOR1, stronger effect = lower value 0.968 | locus YKL009W, strain mrt4, stronger effect = lower value 0.94 | locus YKL068W, stronger effect = lower value 0.978 | locus YKL085W, strain MDH1 (second series), stronger effect = lower value 0.975 | locus YKL085W, strain MDH1, stronger effect = lower value 0.975 | locus YKL160W, strain elf1, stronger effect = lower value 1.01 | locus YKL190W, strain CNB1, stronger effect = lower value 0.991 | locus YKR001C, strain vps1, stronger effect = lower value 1.02 | locus YKR026C, strain gcn3, stronger effect = lower value 1.01 | locus YKR091W, strain srl3, stronger effect = lower value 1.01 | locus YLL001W, strain dnm1, stronger effect = lower value 1 | locus YLL026W, stronger effect = lower value 1.01 | locus YLL041C, strain sdh2, stronger effect = lower value 1.01 | locus YLR027C, strain aat2, stronger effect = lower value 0.997 | locus YLR039C, strain RIC1, stronger effect = lower value 1.01 | locus YLR058C, strain SHM2, stronger effect = lower value 0.987 | locus YLR102C, strain apc9, stronger effect = lower value 0.991 | locus YLR113W, strain HOG1, stronger effect = lower value 0.985 | locus YLR221C, strain rsa3, stronger effect = lower value 1.01 | locus YLR258W, strain gsy2, stronger effect = lower value 1.02 | locus YLR262C, strain YPT6 (second series), stronger effect = lower value 1.02 | locus YLR262C, strain YPT6, stronger effect = lower value 0.93 | locus YLR268W, strain sec22, stronger effect = lower value 0.982 | locus YLR320W, strain mms22, stronger effect = lower value 1.02 | locus YLR330W, strain CHS5, stronger effect = lower value 0.983 | locus YLR342W, strain FKS1 (second series), stronger effect = lower value 1.01 | locus YLR342W, strain FKS1, stronger effect = lower value 1.02 | locus YLR357W, strain rsc2, stronger effect = lower value 1.03 | locus YLR370C, strain arc18, stronger effect = lower value 1.01 | locus YLR371W, strain rom2, stronger effect = lower value 0.978 | locus YLR384C, strain iki3, stronger effect = lower value 1.02 | locus YLR418C, strain cdc73, stronger effect = lower value 1 | locus YML016C, strain PPZ1, stronger effect = lower value 0.992 | locus YML032C, strain rad52, stronger effect = lower value 0.976 | locus YML120C, strain ndi1, stronger effect = lower value 1.01 | locus YML124C, strain tub3, stronger effect = lower value 0.986 | locus YMR058W, strain fet3, stronger effect = lower value 1.02 | locus YMR078C, strain ctf18, stronger effect = lower value 0.984 | locus YMR125W, strain sto1, stronger effect = lower value 1.01 | locus YMR129W, stronger effect = lower value 1.01 | locus YMR205C, strain PFK2, stronger effect = lower value 1.01 | locus YMR223W, strain ubp8, stronger effect = lower value 0.979 | locus YMR231W, strain pep5, stronger effect = lower value 0.985 | locus YMR307W, strain GAS1, stronger effect = lower value 1.08 | locus YNL067W, strain RPL9B, stronger effect = lower value 1.01 | locus YNL071W, strain lat1, stronger effect = lower value 1.01 | locus YNL128W, strain TEP1, stronger effect = lower value 0.989 | locus YNL153C, strain GIM3, stronger effect = lower value 1.02 | locus YNL183C, strain NPR1, stronger effect = lower value 0.983 | locus YNL209W, strain ssb2, stronger effect = lower value 1 | locus YNL233W, strain BNI4, stronger effect = lower value 1.03 | locus YNL248C, strain rpa49, stronger effect = lower value 1.02 | locus YNL250W, strain rad50, stronger effect = lower value 0.97 | locus YNL271C, strain bni1, stronger effect = lower value 0.988 | locus YNL298W, strain CLA4, stronger effect = lower value 0.996 | locus YNL307C, strain MCK1, stronger effect = lower value 0.984 | locus YNL322C, strain KRE1 (second series), stronger effect = lower value 1.02 | locus YNL322C, strain KRE1, stronger effect = lower value 0.994 | locus YNR049C, strain mso1, stronger effect = lower value 1.01 | locus YNR052C, strain pop2, stronger effect = lower value 0.982 | locus YOL012C, strain htz1 0.915 | locus YOL147C, strain pex11, stronger effect = lower value 0.993 | locus YOR001W, strain rrp6, stronger effect = lower value 1.01 | locus YOR061W, strain CKA2, stronger effect = lower value 0.99 | locus YOR069W, strain VPS5, stronger effect = lower value 0.993 | locus YOR070C, strain gyp1, stronger effect = lower value 1.02 | locus YOR080W, strain dia2, stronger effect = lower value 1 | locus YOR083W, strain WHI5, stronger effect = lower value 1.02 | locus YOR106W, strain vam3, stronger effect = lower value 1.03 | locus YOR136W, strain idh2, stronger effect = lower value 0.99 | locus YOR144C, strain elg1, stronger effect = lower value 1.01 | locus YOR184W, strain ser1, stronger effect = lower value 1.01 | locus YOR231W, strain MKK1, stronger effect = lower value 1.02 | locus YOR265W, strain rbl2, stronger effect = lower value 0.999 | locus YOR270C, strain vph1, stronger effect = lower value 1.08 | locus YOR290C, strain snf2, stronger effect = lower value 1.02 | locus YOR316C, strain cot1, stronger effect = lower value 0.983 | locus YPL051W, strain arl3, stronger effect = lower value 1.01 | locus YPL055C, strain LGE1, stronger effect = lower value 1.03 | locus YPL078C, strain atp4, stronger effect = lower value 1.01 | locus YPL106C, strain sse1, stronger effect = lower value 1.02 | locus YPL240C, strain hsp82, stronger effect = lower value 1.01 | locus YPL241C, strain CIN2, stronger effect = lower value 0.996 | locus YPL256C, strain CLN2, stronger effect = lower value 1.04 | locus YPR119W, strain clb2, stronger effect = lower value 0.984 | locus YPR141C, strain kar3, stronger effect = lower value 0.973 | locus YPR163C, strain tif3, stronger effect = lower value 0.975 | locus YPR167C, strain met16, stronger effect = lower value 1.01 | strain wtn01, stronger effect = lower value 0.999
